Shown are actives, neighbours in structure and some others; about 6.8% of the full set was active somewhere.
Spn PMK inh: S. pneumoniae PMK inhibition; hit rate 0.49% among 65,000; purified PMK, PK/LDH-coupled NADH absorbance 340 nm; AID 539; inhibition, % at 10 µM;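 active means top-ranked compounds by inhibition in the single 10 µM screen, taking a fixed number of the strongest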
MK inhibit: inhibitors of Streptococcus pneumoniae mevalonate kinase. purified MK, PK/LDH-coupled NADH absorbance 340 nm. inhibition, % at 10 µM. hit rate 0.48% among 65,000. AID 555;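 active means ranked among the strongest by inhibition in the single 10 µM screen, a fixed top-ranked set picked for dose follow-up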
NADH enzymes: blocks coupling enzymes of NAD/NADH assays; IC50, µM (top dose mostly 10 µM); AID 774; coupled PK/LDH NADH assays, four targets; hit rate 0.02% among 65,000;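 active means single-dose screening hits from any of four coupled enzyme assays that gave an IC50 when retested across doses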;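 further: the DPM-DC format reads NADH fluorescence rather than 340 nm absorbance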
Abs 340nm: absorbance at 340 nm; compound absorbance at 340 nm, fold over control; fold change at 10 µM; 65,000 tested, under 10 active; AID 708;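 active means at 10 µM dose, initial 340 nm absorbance at least 2 fold that of control wells; inactive means change under 2 fold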;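 further: initial absorbance extrapolated from kinetic A340 decline of NADH oxidation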
Fluor 339 460: intrinsic fluorescence of library compounds, ex339/em460 – biochemical, MLSMR library, data from DPM-DC assay, artefact control, profiling panel; compound autofluorescence, ex339/em460 nm, NADH buffer; hits give high values; 1 = no-compound wells, NADH background; fluorescence fold increase at 10 µM; hit rate 5.5% among 65,000;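 active means at 10 µM, mean starting fluorescence two-fold or more over control wells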;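 further: signal is the first read of a kinetic run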
Spn DPM-DC inh: blocks S. pneumoniae diphosphomevalonate decarboxylase. purified DPM-DC, PK/LDH coupled NADH fluorescence. calls only at 10 µM. hit rate 0.49% among 65,000. AID 556;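 active means the 320 compounds with the highest percent inhibition in the single-dose primary screen, excluding strongly autofluorescent ones, cut at about 32% in these data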;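 further: kinetic rate of NADH fluorescence loss reporting ADP formed by the decarboxylase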
Large screens that a line does not name were inactive.

COc1nc(-c2ccccc2)ccc1-c1noc(-c2ccccc2)n1	none
CC1CCCC(C)N1CCNC(=O)C1CCN(S(=O)(=O)N2CCCCC2)CC1 (stereo not given)	none
Nc1nc2n(n1)C(c1ccc(F)cc1)CC(c1ccc(F)cc1)N2 (stereo not given)	none
CC1CN(C(=O)Cc2ccc(-c3ccccc3)cc2)CC(C)O1 (stereo not given)	none
Cc1ccc(S(=O)(=O)Nc2nc3ccc(S(=O)(=O)N4CCCC4)cc3s2)cc1	none
N#Cc1nc(COc2ccccc2)oc1N1CCN(c2cccc(Cl)c2)CC1	none
Cc1cc(OCC(=O)NCCCN(C)C)cc(C)c1Br	none
CCCC(=O)Nc1ccc2oc(-c3cccnc3)nc2c1	Fluor 339 460 2.8 (not shown: Spn DPM-DC inh)
Cc1cc(C)n(-c2nc(-n3nc(C)cc3C)c3c4c(sc3n2)COC(C)(C)C4)n1	none
Cc1c(-c2ccccc2)nc(N)c(C#N)c1-c1ccco1	Fluor 339 460 2.6
CCOc1ccccc1NC(=O)c1nc[nH]c1C(=O)Nc1ccccc1OCC	Fluor 339 460 5.2 (not shown: Spn DPM-DC inh)
N#Cc1c2c(c(N3CCN(c4ccccn4)CC3)n3c1nc1ccccc13)CCC2	none
Cc1cc(=O)oc2cc(OCC(=O)NCCCN3CCOCC3)ccc12	none
CCCN(CCC)c1nc2ccccc2nc1C(C#N)C(=O)OCCOC (stereo not given)	none
O=C(CN1C(=O)c2cccc3cccc1c23)N1CCN(Cc2ccc3c(c2)OCO3)CC1	Fluor 339 460 2
CSc1nc2[nH]c3c(c2c2nnnn12)CCCC3	Fluor 339 460 2.26 (not shown: Spn DPM-DC inh)
CN1CCc2c(sc3c2c(=O)n(-c2ccccc2)c2nnc(SCc4ccc(F)cc4)n32)C1	Spn PMK inh active
COc1cccc(NC(=O)CSc2nnc(-c3cc(-c4ccccn4)nc4ccccc34)o2)c1	none
C=CCn1c(SCC2=C(C(=O)OCC)C(C)NC(=O)N2)nnc1C1CCCCC1 (stereo not given)	none
COC(=O)CSc1ccc2c(N)c(C(=O)OC)sc2c1	Fluor 339 460 2.5
COc1cc(OC)c(-c2nn3c(-c4ccco4)nnc3s2)cc1OC	Fluor 339 460 3.4 (not shown: Spn DPM-DC inh)
Cc1ccc(/C(O)=C2\C(=O)C(=O)N(CCCN(C)C)C2c2ccccn2)cc1 (stereo not given)	none
CNS(=O)(=O)c1cccc(C(=O)OC2CCCCC2=O)c1 (stereo not given)	Spn PMK inh 28.0
O=C(c1ccccc1F)N(Cc1ccccc1)C1CCS(=O)(=O)C1 (stereo not given)	Spn DPM-DC inh active
CCCN(CCC)CCCNC(=O)c1cn(CCOC)c(=O)c2c1c1ccccc1n2C	Fluor 339 460 3.47
Cc1cc(C(=O)Nc2sc3c(c2C#N)CCC(C)C3)cs1 (stereo not given)	Fluor 339 460 2
OC(CN1CCN(c2cccc(C(F)(F)F)c2)CC1)c1c[nH]c2ccccc12 (stereo not given)	none
COc1cccc(/C=N/n2c(C)c3c(C)nnc(C)c3c2C)c1O	none
Cc1ccccc1Cc1c(C)nc2c(C(=O)N3CCN(Cc4ccc5c(c4)OCO5)CC3)cnn2c1C	Fluor 339 460 2.3, Spn DPM-DC inh active
Cc1cc(NC(=O)Cn2cnc3sc(C)c(-c4ccccc4)c3c2=O)no1	none
S=c1[nH]nc(CSc2nc3ccccc3s2)o1	none
COc1ccc(CN(C(=O)c2snc(C(N)=O)c2N)C(C(=O)NC(C)(C)C)c2ccco2)cc1 (stereo not given)	Fluor 339 460 2.26
COC(=O)c1[nH]c2cccc(OC)c2c1NC(=O)CN1CCC(C(N)=O)(N2CCCCC2)CC1	Fluor 339 460 3.72 (not shown: Spn DPM-DC inh)
COc1ccc(-c2cn3cc(C)ccc3n2)cc1OC	Fluor 339 460 2.48 (not shown: Spn DPM-DC inh)
Cc1cc(C)c(-c2cc(C(F)(F)F)no2)c(=O)[nH]1	Fluor 339 460 3.7 (not shown: Spn DPM-DC inh)
N=c1c(C(=O)NCc2ccccc2)cc2c(=O)n3ccccc3nc2n1Cc1ccco1	none
CCC(NS(=O)(=O)c1ccc(C)cc1)C(=O)Nc1ccc(NC(C)=O)cc1 (stereo not given)	none
COc1ccc(N2CCN(C(=O)CSc3nnc(Cn4nnc5ccccc54)n3C)CC2)cc1	none
CCCCOc1ccccc1NC(=O)CSc1nnnn1C(C)(C)C	none
COc1ccc(-c2cn3ccccc3n2)cc1OC	Fluor 339 460 3.98 (not shown: Spn DPM-DC inh)
Fc1cccc2sc(N3CCOCC3)nc12	none
CNC(=O)c1[nH]cnc1C(=O)Nc1cccc(OC)c1	none
CCCc1cc(=O)oc2cc(C)cc(OCc3nn[nH]n3)c12	Fluor 339 460 3.8 (not shown: Spn DPM-DC inh)
CCCCNC(=O)CSc1nc2ccc(N3CCOCC3)cc2c(=O)n1CCc1ccccc1	Fluor 339 460 2.34
CC(C)Cn1cc(C(=O)NCc2cccs2)c2c3ccccc3n(C)c2c1=O	Fluor 339 460 2.65
COc1cccc(OC)c1-c1nnc(-c2cn(C)c3ccccc23)o1	Fluor 339 460 3.8 (not shown: Spn DPM-DC inh)
O=C(Oc1cc2oc(=O)c3c(c2cc1Cl)CCCC3)c1ccco1	Fluor 339 460 2.46 (not shown: Spn DPM-DC inh)
Cc1cccc(N2CCN(c3nc4ccc(Cl)cc4n4cnnc34)CC2)c1C	Fluor 339 460 2.1 (not shown: Spn DPM-DC inh)
CC(=O)N1CCc2cc3nc(C)cc(C)c3cc21	Fluor 339 460 4.1 (not shown: Spn DPM-DC inh)
CCn1c(=O)c(C(=O)Nc2nc3ccccc3[nH]2)c(O)c2ccccc21	Fluor 339 460 2.42
C=CCn1c(=N)c(C(=O)OCC)cc2c(=O)n3cc(C)ccc3nc21	Fluor 339 460 2.06 (not shown: Spn DPM-DC inh)
COCC(COCCCNC(=O)Nc1ccc(Br)cc1)OC (stereo not given)	none
CCOC(=O)CC(C#N)c1c[nH]c2ccccc12 (stereo not given)	none
c1csc(-c2ncc3ccccn23)c1	Fluor 339 460 3.38 (not shown: Spn DPM-DC inh)
Cc1cc(C)c(O)c(-c2cc(C(=O)Nc3ccc(S(=O)(=O)N4CCOCC4)cc3)[nH]n2)c1	none
CC(=O)c1sc(NC(=O)CN2C(=O)CCC2=O)nc1C	none
O=C(CSc1ccc2nnc(-c3ccc(F)cc3)n2n1)NCC1CCCO1 (stereo not given)	Fluor 339 460 2.28
O=c1c2cc(Cl)ccc2[nH]c(=S)n1Cc1ccco1	none
CC(NC(=O)c1ccc(CS(=O)(=O)Cc2ccccc2F)o1)c1ccc2c(c1)OCCO2 (stereo not given)	none
CSc1ccc(/C=N/n2nnnc2N)cc1	Fluor 339 460 5.02 (not shown: Spn DPM-DC inh)
O=C(O)c1ccccc1S	none
CCC(C)(C)NC(=O)C(c1ccc(F)cc1)N(Cc1ccco1)C(=O)c1cnccn1 (stereo not given)	none
CC(=O)Nc1ccc(NC(=O)c2c(C)nc3ccccn23)cc1	none
COc1ccccc1N(C(=O)c1snc(C(N)=O)c1N)C(C(=O)NC1CCCC1)c1ccco1 (stereo not given)	Fluor 339 460 2.85
CC(O)c1n(C)c(Cl)c[n+]1C (stereo not given)	none
Cc1c(NC(=O)CCc2ccc(S(=O)(=O)N3CCOCC3)cc2)c(=O)n(-c2ccccc2)n1C	none

Screening data as filed in PubChem BioAssay.
